Source: PubChem BioAssay (NCI)
The panel holds about 83,000 compounds, 20% with a hit somewhere; the sample as a whole holds those more often.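 Step 1: grow cells in 96-well plates. Step 2: add test compound at a single concentration. Step 3: incubate 48 h. Step 4: record percent growth.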 Values without a mark were called inactive. Active and inactive are the calls of the source. Rule for the calls: active = growth percent below 10; inactive = the rest.

Legend:
Experiment in all cases: NCI-60 one-dose screen, 48 h (100 = growth as untreated, 0 = no growth, -100 = all killed)
Conditions in all cases: 10 µM
[1] = test system: SN12C renal
[2] = test system: UO-31 renal
[3] = test system: TK-10 renal
[4] = test system: ACHN renal
[5] = test system: CAKI-1 renal
[6] = test system: A498 renal
[7] = test system: CCRF-CEM leukemia
[8] = test system: MOLT-4 leukemia
[9] = test system: SR leukemia
[10] = test system: RPMI-8226 leukemia
[11] = test system: OVCAR-8 ovarian
[12] = test system: OVCAR-5 ovarian
[13] = test system: OVCAR-4 ovarian
[14] = test system: SK-OV-3 ovarian
[15] = test system: IGROV1 ovarian
[16] = test system: OVCAR-3 ovarian
[17] = test system: HS 578T breast
[18] = test system: NCI/ADR-RES ovarian
[19] = test system: EKVX NSCLC
[20] = test system: T-47D breast

| Structure (SMILES) | growth [1] | growth [2] | growth [3] | growth [4] | growth [5] | growth [6] | growth [7] | growth [8] | growth [9] | growth [10] | growth [11] | growth [12] | growth [13] | growth [14] | growth [15] | growth [16] | growth [17] | growth [18] | growth [19] | growth [20] |
| --- | --- | --- | --- | --- | --- | --- | --- | --- | --- | --- | --- | --- | --- | --- | --- | --- | --- | --- | --- | --- |
| CSCCCNC(=O)c1ccc2c(c1)/C(=C/c1[nH]c(C)cc1C)C(=O)N2 | 22% | 9.33% (active) | 29.4% | 0.349% (active) | 9.54% (active) | -25.9% (active) | 52.2% | 29.1% | 10.7% | 19.7% | 32.6% | 35.9% | 27.6% | 20.5% | -12.5% (active) | 45% | -13.5% (active) | 42.9% |  |  |
| Cc1cs/c(=N\NC(=O)c2cc(-c3cc4ccccc4o3)nn2-c2ccccc2)n1-c1ccccc1 | 96.7% |  | 121% | 88.7% | 100% |  | 75.7% | 75% | 76.9% |  | 90.8% | 107% | 82.1% | 91.2% | 2.32% (active) | 67% | 49.7% | 87.1% | 72.4% | 69.6% |
| COc1cc(-c2cc(/C=C/C(=O)c3ccc(N)cc3)[nH]n2)cc(OC)c1OC | 13.2% | 6% (active) | -2.46% (active) | -52.8% (active) | 9.46% (active) | -8.28% (active) | 5.88% (active) | 3.34% (active) | 9.82% (active) | -26.5% (active) | -53.4% (active) | -15% (active) | 26.8% | 27.2% | 18.1% | -45.9% (active) | 19.2% | 64.7% |  | 5.11% (active) |
| COc1ccc(Cl)cc1-n1nnc(-c2nc3ccccc3[nH]2)c1N | 94.3% | 71.9% | 85.9% | 51.4% | 67.7% | 89.3% | 104% | 98.5% | 71.8% | 53.9% | 82.4% | 96.2% | -79.9% (active) | 62.6% | 85.5% | 86.7% | 43.3% | 92.1% |  | 67.5% |
| COc1ccc2c(c1)nc(N)c1c3cccnc3cn21 |  | 42.3% | 51.3% | 37.8% | -15.7% (active) | -9.56% (active) | 22.7% | 30.9% | 6.83% (active) | 34.3% | 4.95% (active) |  |  | 9.24% (active) | 17.8% | 20.4% | 43.1% | -2.31% (active) | 66.5% | 62.6% |
| COc1cc2c(cc1OCCCN1CCN(c3ncnc4ccccc34)CC1)N=CC1CCCN1C2=O (stereo not drawn) | 3.4% (active) |  | -7.43% (active) | 2.77% (active) | -12.1% (active) |  | -45.8% (active) | -44.3% (active) | -43.4% (active) |  | -54.7% (active) | 17.7% | 4.86% (active) | 19.8% | -28.9% (active) | -35.2% (active) | -57.6% (active) | 15.9% | -38.6% (active) | 25% |
| C#Cc1ccc(-n2c(/C=C/c3ccc4ccccc4c3)nc3ncccc3c2=O)cc1 | 28.9% | 13.7% | 21.4% | 23.1% | 13% | -2.88% (active) | 2.66% (active) | 4.88% (active) | 4.43% (active) | -8.86% (active) | 38.5% | 105% | -3.79% (active) | 68.9% | 52.7% | 17% | 72.8% | 42.5% |  | 42.7% |
| Cc1cc(C)c(NC(=O)c2sc3nc4c(cc3c2N)C(=O)CCC4)c(C)c1 |  | 56.9% | 44.8% | 55.3% | -22.2% (active) | -7.37% (active) | 22.1% | 43% | 10.5% | 31.8% | 45.6% |  |  | 10.4% | 35.4% | 13.2% | 17.7% | -8.04% (active) | 54.4% | 40.6% |
| C[C@@H]1C=C2C(=O)O[C@@H]3CC[C@H](C1)[C@]23O | 81% | 63.4% | 75.8% | 72.3% | 50.6% | 129% | 18.6% | 62.8% | 18.6% | 75.8% | 78.3% | 104% | 76.5% | 105% | 42.2% | 66.9% | 96.4% | 93.2% |  | 26.3% |
| O=C(Nc1ccc(OS(=O)(=O)c2ccccc2)cc1)C12CC3CC(CC(C3)C1)C2 | 63.5% | 44.6% | 68.6% | 78.5% | 54.7% | 14.4% | 40.2% | 39.5% | 11.2% | 18.8% | 63% | 68% | 58.9% | 74% | 75.1% | 63.9% | 63.1% | 52.5% |  | 27% |
| COc1ccc(-c2nsc3c2NC(=O)CC3c2ccc(F)cc2)cc1 (stereo not drawn) | 51.6% | 48.7% | 38.5% | 47.1% | 24.3% | 53.8% | 45.3% | 21.7% | 3.34% (active) | 39.6% | 46.1% | 40.3% | 90.8% | 35.2% | 56.2% | 23.9% | 66.6% | 5.04% (active) |  | 22.2% |
| COc1ccc(-c2nn(-c3cccc(NC(=O)c4ccc(Cl)c(Cl)c4)c3)cc2-c2ccncc2)cc1Cl | 86.7% | 47.6% | 85% | 78.8% | 73.1% | 54.7% | 61.7% | 62.7% | 24.3% | 58% | 75.5% | 92.4% | 93.3% | 82.2% | 84.5% | 81.9% | 72.5% | 61.4% |  | 62.8% |
| CNc1ncc(-c2ccc(C(F)(F)F)cc2)c(NC2CCCCCC2)n1 | 84% | 38.4% | 83.5% | 73.1% | 60.9% | 83.4% | 70.2% | 68.2% | 43.9% | 32.1% | 84.2% | 88.8% | 70.1% | 83% | 63.9% | 78.2% | 99.6% | 65.2% |  |  |
| N#Cc1ncc(Br)c(NC2CCCCCC2)n1 | 93.5% | 84.7% | 134% | 100% | 89.4% | 103% | 85% | 86.8% | 80.9% | 93.4% | 89.8% | 99.9% | 91.3% | 99.1% | 104% | 119% | 107% | 106% |  | 90.8% |
| COc1cc(/C=C2\CCCC3=C2N=C2SC=NN2C3c2cc(OC)c(OC)c(OC)c2)cc(OC)c1OC (stereo not drawn) | 7.13% (active) | 36% | 17.5% | 15.3% | 9.47% (active) | 24.5% | 2.74% (active) | -2.28% (active) | 7.88% (active) | -22.5% (active) | 9.84% (active) | 91.9% | 47% | 57.4% | 29% | 29.3% | 42.8% | 18.5% |  | 61.4% |
| Cc1[nH]nc2c1C(c1cnn(C)c1)C(C#N)=C(N)O2 (stereo not drawn) | 103% | 81.3% | 102% | 104% | 102% | 69.9% | 101% | 98.6% | 89.3% | 99.3% | 99.8% | 109% | 101% | 103% | 106% | 106% | 104% | 108% |  | 96.4% |
| COc1ccc(Nc2ncnc3c2c(SC)nn3-c2ccccc2)cc1 | 83.8% | 77.2% | 117% | 100% | 82.7% | 118% | 98.5% | 88.1% | 84.2% | 85.3% | 98% | 96.7% | 73.3% | 109% | 88.4% | 99.1% | 136% | 91.9% |  | 70.7% |
